This is part of a sample that, as a whole, favours compounds with a hit. Of some 79,000 tested, about 15% had one in any assay. Values without a mark were called inactive. Activity calls are given as the source filed them. No stated cut-off is given here; in the data, active means growth inhibition above about 70%; inactive means the rest.
What was measured:
[1] = NCI Yeast Anticancer Drug Screen. Data for the rad50 strain (AID 155);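 further: 0% = growth of vehicle-only cultures of the same strain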; details: S. cerevisiae rad50 strain growth inhibition; at 50.0 µM; active compounds read high
Procedure, shortened: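 Cells are treated with compound, grown, and their growth is then scored against vehicle-only cultures of the same repair-deficient yeast strain.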

[2] = NCI Yeast Anticancer Drug Screen. Data for the mec2-1 strain (AID 157); details: S. cerevisiae mec2-1 strain, at 50.0 µM, active compounds read high
Procedure, shortened: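 Mutant yeast (mec2-1) grown with compound; growth inhibition relative to vehicle control reported.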

[3] = NCI Yeast Anticancer Drug Screen. Data for the sgs1 mgt1 strain (AID 161);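 further: 0% = growth of cultures given vehicle only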; details: S. cerevisiae sgs1 mgt1 strain, at 50.0 µM, active compounds read high
Procedure, shortened: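 Growth of a repair-deficient yeast mutant was monitored after compound treatment and expressed as inhibition relative to vehicle-treated cultures.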

[4] = NCI Yeast Anticancer Drug Screen. Data for the cln2 rad14 strain (AID 165);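 further: 0% = growth equal to vehicle treated cultures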; details: S. cerevisiae cln2 rad14 strain, at 50.0 µM, active compounds read high
Procedure, shortened: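 Readout is yeast growth inhibition versus vehicle-treated controls, using a strain with cln2 and rad14 alterations exposed to compound.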

[5] = NCI Yeast Anticancer Drug Screen. Data for the bub3 strain (AID 167); details: S. cerevisiae bub3 mutant strain, at 50.0 µM, active compounds read high
Procedure, shortened: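 Part of a panel of yeast mutants defective in DNA damage repair or cell cycle regulation. Each strain is grown with compound, and inhibition is calculated relative to solvent-treated cultures.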

[6] = NCI Yeast Anticancer Drug Screen. Data for the mlh1 rad18 strain (AID 175); details: S. cerevisiae mlh1 rad18 strain growth inhibition; at 50.0 µM; active compounds read high
Procedure, shortened: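 Genetically defined yeast (DNA repair-deficient) exposed to compounds; growth inhibition determined relative to vehicle.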

| SMILES | growth inhibition [1] | growth inhibition [2] | growth inhibition [3] | growth inhibition [4] | growth inhibition [5] [%] | growth inhibition [6] |
| --- | --- | --- | --- | --- | --- | --- |
| CCCNC(=O)Nc1ccccc1OCC | -3.6% | -5.55% | -8.6% | -68% | 13.2 | -5.25% |
| O=C1OC2C(O)C3CC1C2O3 (configuration not stated) | -8.15% | -6.05% | -5.5% | -6.85% | -2.25 | 0.45% |
| Cc1cccc(Cl)c1OCC(=O)O | -1.25% | -8.55% | -1.95% | -35.8% | -20.8 | -13.2% |
| COc1ccc2oc(=S)[nH]c2c1 | 11.8% | 8.6% | 54.1% | 9.4% | -4.45 | 42.7% |
| Cc1nc2nn(C)cc2c(=O)n1/N=C/c1ccccc1 | -18.8% | -35.5% | -50.1% | -5.9% | -4.15 | -37.4% |
| O=[N+]([O-])c1ccc(NCn2c(=S)sc3ccccc32)cc1 | 13.7% | -27% | 11.4% | 2.15% | 2.8 | 3.6% |
| Cn1c(Cl)cc2nc3ccccc3n2c1=O | 10.2% | 19.7% | -1% | -11.3% | 11.2 | 5.4% |
| CCCCCCCCOC1OC(COC(C)=O)C(OC(C)=O)C(OC(C)=O)C1OC(C)=O (configuration not stated) | -3% | 3.75% | -4.45% | 6.75% | -35.5 | -6.95% |
| O=C(Nc1ccccc1-c1ccccc1)c1ccccc1 | 1.15% | -11.5% | 20.1% | 11.3% | 45.4 | 26.9% |
| COc1ccc(NC(=O)CCc2cc(-c3ccc(O)c(OC)c3)nc(NC#N)n2)cc1 | -8.1% | 9% | -37% | 6% | 27.6 | -28.9% |
| O=[N+]([O-])c1ccc2nc(/C=C(\O)c3ccccc3)c(NC34CC5CC(CC(C5)C3)C4)nc2c1 | 16.4% | -17.5% | 13.9% | -39.4% | -17.8 | -2.35% |
| O=C(N/C(=C/c1ccc(Cl)cc1)c1nc2ccccc2c(=O)n1Nc1ccc([N+](=O)[O-])cc1[N+](=O)[O-])c1ccccc1 | -19% | -5% | -19.7% | 0.3% | -21.6 | -17.5% |
| CCCCCCCSSCCCCCCC | -9.85% | -26.1% | -3.55% | 11.9% | -16 | -0.4% |
| CC(=O)NC(CCCNC(=O)N(CCCl)N=O)C(=O)NCc1ccccc1 (configuration not stated) | -1.85% | -16.5% | 1.75% | 23.3% | 2.65 | -13.6% |
| COc1ccccc1Oc1ccccc1 | -20.7% | -61.3% | -8.6% | 13.6% | -34 | 20.8% |
| CCOC(=O)NC(Nc1ccc(F)cc1F)(C(F)(F)F)C(F)(F)F | 12.8% | -23.4% | -15.7% | 10.2% | -14.8 | 1.4% |
| COC(=O)c1ccccc1/C=C1\Cc2cc3c(cc2C1=O)CCC3 | -31.6% | -45% | -1.45% | 5.65% | -4.45 | -8.05% |
| OCC(O)c1ccc(Cl)cc1 (configuration not stated) | -23% | -17.6% | -14.8% | -14% | -15.8 | -0.3% |
| CC(C)(C)NC(=O)NCc1ccc(Cl)c(Cl)c1 | 2.95% | 27.4% | 17.8% | -6.05% | -5.05 | 21.6% |

| SMILES | growth inhibition [1] | growth inhibition [2] | growth inhibition [3] | growth inhibition [4] | growth inhibition [5] [%] | growth inhibition [6] |
| --- | --- | --- | --- | --- | --- | --- |
| Cc1ccc2nc(N)nc(N)c2c1 | -12.9% | 7.15% | -8.4% | 3.25% | -10.6 | -3.8% |
| O=C(/C=C(/CC(O)(c1ccccc1)c1ccccc1)Nc1ccccc1)c1ccccc1 | 10.3% | -2.7% | -6.4% | 2.35% | -1.2 | -2.1% |
| NNC(=O)NN1C(=O)c2cc(S(=O)(=O)O)cc3c(N)c(S(=O)(=O)O)cc(c23)C1=O | 35.2% | -3.05% | 14.6% | 6.35% | -5.45 | 10.3% |
| CCC(O)C(CC)[N+](=O)[O-] (configuration not stated) | -4.45% | -17.4% | -2.75% | 4.05% | -2.8 | 5.5% |
| O=C1c2cc(O)c(O)cc2C(=O)c2cc3c(cc21)OCO3 | -38.2% | -5.55% | 1.4% | -11.6% | -8.3 | -15.9% |
| S=C1Nc2ccccc2C2CC=NN12 (configuration not stated) | -1.75% | -4.15% | 10.6% | -30% | -44.6 | 29.4% |
| COc1cccc(/C=C(\C#N)C(=O)c2ccccc2)c1 | 4.4% | 19.6% | 11.2% | 19.6% | 13.9 | 19% |
| CSc1nc(=S)c2[nH]c(Cl)nc2[nH]1 | -1.8% | 0.4% | -6.9% | -15.2% | 16.4 | 0.25% |
| CCCCCCn1c(=O)c(N(C)C)c(C)n(C)c1=O | -36.1% | -3.5% | -9.05% | 46% | 17.7 | -23.4% |
| C/C(N=NC(=S)N1CCC(C)CC1)=C1\C=CC=CN1O | 97.3% (active) | 91.5% (active) | 95.9% (active) | 87.2% (active) | 48 | 98.3% (active) |
| Cc1cn(C2OC(CO)C(O)C(O)C2O)c(=O)[nH]c1=O (configuration not stated) | -1.4% | 5.65% | -5.45% | -3.2% | 15.2 | 0.9% |
| COc1cc(C)c(C2NC(=O)c3ccccc3N2)cc1C (configuration not stated) | 10.1% | 2.8% | -10.1% | 17.4% | -2.55 | -4.55% |
| CCCC(/C(C)=N/NC(N)=O)C1CCCCC1 (configuration not stated) | 14.2% | 7.45% | -2.6% | 1% | -5.1 | 2% |
| NC(=O)CC(N)=O | 6.1% | -5.1% | -2.35% | 9.4% | 1.25 | 4.6% |
| CN(C)C(=O)c1ccccc1 | 29.6% | 6.25% | -0.35% | 13.9% | -9.25 | 1.55% |
| CCN(CC)CCNc1ncnc2c1cnn2C | 7.7% | 1.8% | -17.9% | -4.5% | -20.9 | -8.9% |
| O=C1c2ccccc2C2(O)Nc3c(ccc4ccccc34)C12O (configuration not stated) | 2% | -3.3% | 10.6% | -3.8% | -16.9 | 15.4% |
| O=[N+]([O-])c1ccc(SC2=NCCCN2)c(Cl)c1 | 36.7% | -0.55% | 33.9% | 11.1% | 32.6 | 26.1% |

Reference: PubChem BioAssay (NCI)
